Data reported in PubChem BioAssay (Tox21).
Inconclusive results are not listed. Calls of active or inactive are those of the source. The call rests on the fitted dose curve. Residues, ends and D or L forms follow the SMILES beside them.

assay: qHTS assay for small molecule agonists of the antioxidant response element (ARE) signaling pathway - cell viability counter screen (AID 743203); settings: ARE-bla HepG2 viability, CellTiter-Glo luminescence, 16 h; series mostly up to 73.3 µM; further: nearly all actives have a fitted effect of over 55% in size
Source text: National Center for Advancing Translational Sciences [NCATS]
NIH Chemical Genomics Center [NCGC]
U.S. Environmental Protection Agency [EPA]
National Institutes of Environmental Health Sciences [NIEHS]
National Toxicology Program [NTP]
U.S. Food and Drug Administration [FDA]
Oxidative stress has been implicated in the pathogenesis of a variety of diseases ranging from cancer to neurodegeneration. The antioxidant response element (ARE) signaling pathway plays an important role in the amelioration of oxidative stress. The CellSensor ARE-bla HepG2 cell line (Invitrogen) can be used for analyzing the Nrf2/antioxidant response signaling pathway. Nrf2 (NF-E2-related factor 2) and Nrf1 are transcription factors that bind to AREs and activate these genes. The CellSensor ARE-bla Hep G2 cell line contains a beta-lactamase reporter gene under control of the Antioxidant Response Element (ARE) stably integrated into HepG2 cells. The activation of the report gene under culture conditions can be detected by fluorescence intensity. This cell line has been used to screen the Tox21 10K compound library to identify agonists that induce oxidative stress. The cytotoxicity of the Tox21 compound library against the ARE-bla cell line was tested in parallel by measuring the cell viability using CellTiter-Glo assay (Promega, Madison, WI) in the same wells.
Tox21 Assay Protocol Summary:
ARE-bla HepG2 cells were dispensed at 2,000 cells/5 ul/well in 1536-well white wall/solid bottom plates using a Multidrop Combi (ThermoFisher Scientific, Waltham, MA) dispenser. After the assay plates were incubated at 37C/5% CO2 for 5 hrs, 23 nL of compounds dissolved in DMSO, positive controls or DMSO only was transferred to the assay plate by a pintool work station (Kalypsys, San Diego, CA). The plates were incubated at 37C/5% CO2 for 16 hrs, followed by addition of 4 ul/well of CellTiter-Glo reagent into the assay plates using a Flying Reagent Dispenser (Aurora Discovery, San Diego, CA). After 30 min incubation at room temperature, the luminescence intensity in the assay plates was measured using a ViewLux (PerkinElmer, Shelton, CT) plate reader.

SMILES | outcome
CCCCC1C(=O)N(c2ccccc2)N(c2ccccc2)C1=O | inactive
O=C(O)CS | inactive
NS(=O)(=O)c1cc(C(=O)O)c(NCc2ccco2)cc1Cl | inactive
CC(O)C(=O)O (stereo not given) | inactive
CCCCC(CC)COC(=O)/C=C/c1ccc(OC)cc1 (stereo not given) | inactive
CCCCCCCCCCCCCCCC(=O)O | inactive
O=c1cc[nH]c(=S)[nH]1 | inactive
N=C(N)c1ccc(OCCCCCOc2ccc(C(=N)N)cc2)cc1 | inactive
CCCN(CCC)S(=O)(=O)c1ccc(C(=O)O)cc1 | inactive
O=C(O)C(=O)O | inactive
C/C=C/c1ccc(OC)cc1 | inactive
NNC(=O)c1ccncc1 | inactive
O=C(O)CCC(=O)O | inactive
O=C(O)c1cc(N=Nc2ccc(S(=O)(=O)Nc3ccccn3)cc2)ccc1O | inactive
O=C(O)CCCCC(=O)O | inactive
Nc1ccc(O)c(C(=O)O)c1 | inactive
NC(=O)c1ccccc1O | inactive
NC(=O)NC1NC(=O)NC1=O (stereo not given) | inactive
Cc1ccc(S(=O)(=O)NC(=O)NN2CCCCCC2)cc1 | inactive
Nc1ccc(S(=O)(=O)Nc2nccs2)cc1 | inactive

SMILES | outcome
Cc1ccccc1C(OCCN(C)C)c1ccccc1 (stereo not given) | inactive
Nc1ccc(C(=O)O)cc1 | inactive
COc1ccc2[nH]cc(CCNC(C)=O)c2c1 | inactive
Cc1cn([C@H]2C[C@H](N=[N+]=[N-])[C@@H](CO)O2)c(=O)[nH]c1=O | inactive
CC(C)[C@@H]1CC[C@@H](C)C[C@H]1O | inactive
O=C(C1CCCCC1)N1CC(=O)N2CCc3ccccc3C2C1 (stereo not given) | inactive
Oc1ccc(/C=C/c2cc(O)cc(O)c2)cc1 | inactive
CC(=O)Nc1nnc(S(N)(=O)=O)s1 | inactive
NC(N)=NC(=O)c1nc(Cl)c(N)nc1N | inactive
C[C@]12C=CC(=O)C=C1CC[C@@H]1[C@@H]2[C@@H](O)C[C@@]2(C)[C@H]1CC[C@]2(O)C(=O)CO | inactive
O=C(O)c1cccc([N+](=O)[O-])c1 | inactive
Nc1ccc(S(=O)(=O)c2ccc(N)cc2)cc1 | inactive
OC(Cn1cncn1)(Cn1cncn1)c1ccc(F)cc1F | inactive
CC(=O)NS(=O)(=O)c1ccc(N)cc1 | inactive
COC(=O)[C@H](Cc1ccccc1)NC(=O)[C@@H](N)CC(=O)O (H-Asp-Phe-OMe) | inactive
CC(O)CO (stereo not given) | inactive
CCC1(c2ccccc2)C(=O)NCNC1=O | inactive
O=C(O)CCCCCCCC(=O)O | inactive
CCCC(O)C(CC)CO (stereo not given) | inactive
CNC[C@H](O)c1cccc(O)c1 | inactive
